According to article PMC5540273 (PLoS ONE, 2017):
“And” between values parts separate entries of the source, which are not always exact repeats. Identical values can stand only once. Like-named read-outs stand apart in the source and are kept apart here.

Key:
PIKFYVE = conditions: concentration: 1 μM, replicates: in singlicate; n = 1
PIM1 = conditions: concentration: 1 μM, replicates: in singlicate, n = 1
PIM2 = conditions: concentration: 1 μM, replicates: in singlicate; n = 1
PIM3 = conditions: concentration: 1 μM, replicates: in singlicate, n = 1
PIP5K1A = conditions: concentration: 1 μM, replicates: in singlicate, n = 1
PIP5K1C = conditions: concentration: 1 μM, replicates: in singlicate, n = 1
PIP5K2B = conditions: concentration: 1 μM, replicates: in singlicate, n = 1
PIP5K2C = test system: T1, PIP5K2C; conditions: concentration: 1 μM, replicates: in singlicate, n = 1
T1 construct: gene PIP4K2C

PKAC-alpha = test system: T2, PKAC-alpha; conditions: concentration: 1 μM, replicates: in singlicate, n = 1
T2 construct: gene PRKACA

PKAC-beta = test system: T3, PKAC-beta; conditions: concentration: 1 μM, replicates: in singlicate, n = 1
T3 construct: gene PRKACB

PKMYT1 = conditions: concentration: 1 μM, replicates: in singlicate, n = 1
PKN1 = conditions: concentration: 1 μM, replicates: in singlicate, n = 1
PKN2 = conditions: concentration: 1 μM, replicates: in singlicate, n = 1
PLK1 = conditions: concentration: 1 μM, replicates: in singlicate, n = 1
PLK2 = conditions: concentration: 1 μM, replicates: in singlicate, n = 1
PLK3 = conditions: concentration: 1 μM, replicates: in singlicate; n = 1
PLK4 = conditions: concentration: 1 μM, replicates: in singlicate, n = 1
PRKCD = conditions: concentration: 1 μM, replicates: in singlicate, n = 1
PRKCE = conditions: concentration: 1 μM, replicates: in singlicate, n = 1
PRKCH = conditions: concentration: 1 μM, replicates: in singlicate, n = 1
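Also: KINOMEscan kinase panel screen.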

## O=c1cc(N2CCOCC2)nc2n(Cc3cccc(C(F)(F)F)c3)ccn12 [GSK2297543]
PIKFYVE
  %Inh: 0%
PIM1
  %Inh: 11%
PIM2
  %Inh: 0%
PIM3
  %Inh: 0%
PIP5K1A
  %Inh: 0%
PIP5K1C
  %Inh: 28%
PIP5K2B
  %Inh: 9%
PIP5K2C
  %Inh: 1%
PKAC-alpha
  %Inh: 0%
PKAC-beta
  %Inh: 8%
PKMYT1
  %Inh: 0%
PKN1
  %Inh: 29%
PKN2
  %Inh: 5%
PLK1
  %Inh: 3%
PLK2
  %Inh: 0%
PLK3
  %Inh: 0%
PLK4
  %Inh: 0%
PRKCD
  %Inh: 8%
PRKCE
  %Inh: 0%
PRKCH
  %Inh: 9%

## COCCNC(=O)c1ccc(-c2cc(C(=O)NC3CC3)cc(F)c2C)cc1 [GW868318]
PIKFYVE
  %Inh: 43%
PIM1
  %Inh: 15%
PIM2
  %Inh: 3%
PIM3
  %Inh: 29%
PIP5K1A
  %Inh: 1%
PIP5K1C
  %Inh: 0%
PIP5K2B
  %Inh: 0%
PIP5K2C
  %Inh: 0%
PKAC-alpha
  %Inh: 9%
PKAC-beta
  %Inh: 37%
PKMYT1
  %Inh: 10%
PKN1
  %Inh: 0%
PKN2
  %Inh: 20%
PLK1
  %Inh: 66%
PLK2
  %Inh: 46%
PLK3
  %Inh: 33%
PLK4
  %Inh: 34%
PRKCD
  %Inh: 15%
PRKCE
  %Inh: 36%
PRKCH
  %Inh: 0%

## COc1cc2c(cc1OCCN1CCN(C)CC1)ncc1c3ccc(C#N)cc3[nH]c21
PIKFYVE
  %Inh: 64%
PIM1
  %Inh: 34%
PIM2
  %Inh: 90.9%
PIM3
  %Inh: 63%
PIP5K1A
  %Inh: 57%
PIP5K1C
  %Inh: 55%
PIP5K2B
  %Inh: 94.8%
PIP5K2C
  %Inh: 35%
PKAC-alpha
  %Inh: 0%
PKAC-beta
  %Inh: 0%
PKMYT1
  %Inh: 0%
PKN1
  %Inh: 56%
PKN2
  %Inh: 25%
PLK1
  %Inh: 0%
PLK2
  %Inh: 16%
PLK3
  %Inh: 16%
PLK4
  %Inh: 0%
PRKCD
  %Inh: 1%
PRKCE
  %Inh: 0%
PRKCH
  %Inh: 0%

## CN1c2ccc(NCc3ccc(F)cc3)cc2-c2c(cnn2C)S1(=O)=O
PIKFYVE
  %Inh: 32%
PIM1
  %Inh: 0%
PIM2
  %Inh: 2%
PIM3
  %Inh: 0%
PIP5K1A
  %Inh: 31%
PIP5K1C
  %Inh: 31%
PIP5K2B
  %Inh: 0%
PIP5K2C
  %Inh: 3%
PKAC-alpha
  %Inh: 9%
PKAC-beta
  %Inh: 0%
PKMYT1
  %Inh: 0%
PKN1
  %Inh: 0%
PKN2
  %Inh: 0%
PLK1
  %Inh: 2%
PLK2
  %Inh: 0%
PLK3
  %Inh: 0%
PLK4
  %Inh: 0%
PRKCD
  %Inh: 0%
PRKCE
  %Inh: 23%
PRKCH
  %Inh: 0%

## COc1ccc(S(=O)(=O)NC2CCN(c3cc(C)nc(Nc4cccc(C#N)c4)n3)CC2)cc1.O=C(O)C(F)(F)F [GSK1653539]
PIKFYVE
  %Inh: 0%
PIM1
  %Inh: 25%
PIM2
  %Inh: 0%
PIM3
  %Inh: 0%
PIP5K1A
  %Inh: 0%
PIP5K1C
  %Inh: 11%
PIP5K2B
  %Inh: 0%
PIP5K2C
  %Inh: 37%
PKAC-alpha
  %Inh: 0%
PKAC-beta
  %Inh: 0%
PKMYT1
  %Inh: 0%
PKN1
  %Inh: 0%
PKN2
  %Inh: 0%
PLK1
  %Inh: 0%
PLK2
  %Inh: 0%
PLK3
  %Inh: 0%
PLK4
  %Inh: 0%
PRKCD
  %Inh: 0%
PRKCE
  %Inh: 0%
PRKCH
  %Inh: 11%

## Fc1ccc(-c2ncn(CCCN3CCOCC3)c2-c2cccnc2)cc1 [SB-211743]
PIKFYVE
  %Inh: 0%
PIM1
  %Inh: 12%
PIM2
  %Inh: 2%
PIM3
  %Inh: 0%
PIP5K1A
  %Inh: 5%
PIP5K1C
  %Inh: 0%
PIP5K2B
  %Inh: 5%
PIP5K2C
  %Inh: 0%
PKAC-alpha
  %Inh: 0%
PKAC-beta
  %Inh: 25%
PKMYT1
  %Inh: 0%
PKN1
  %Inh: 0%
PKN2
  %Inh: 13%
PLK1
  %Inh: 0%
PLK2
  %Inh: 0%
PLK3
  %Inh: 15%
PLK4
  %Inh: 0%
PRKCD
  %Inh: 6%
PRKCE
  %Inh: 0%
PRKCH
  %Inh: 0%

## Cn1cc(-c2ccc3c(c2)CCN3C(=O)Cc2ccccc2Cl)c2c(N)ncnc21 [GSK2608885]
PIKFYVE
  %Inh: 0%
PIM1
  %Inh: 10%
PIM2
  %Inh: 0%
PIM3
  %Inh: 0%
PIP5K1A
  %Inh: 0%
PIP5K1C
  %Inh: 7%
PIP5K2B
  %Inh: 0%
PIP5K2C
  %Inh: 90.5%
PKAC-alpha
  %Inh: 45%
PKAC-beta
  %Inh: 34%
PKMYT1
  %Inh: 18%
PKN1
  %Inh: 42%
PKN2
  %Inh: 31%
PLK1
  %Inh: 15%
PLK2
  %Inh: 51%
PLK3
  %Inh: 86%
PLK4
  %Inh: 55%
PRKCD
  %Inh: 51%
PRKCE
  %Inh: 7%
PRKCH
  %Inh: 54%

## NCCNS(=O)(=O)c1ccc(-c2ccnc3[nH]ccc23)cc1 [GSK977617]
PIKFYVE
  %Inh: 0%
PIM1; 1 µM
  %Inh: 56% and 35%
PIM2
  %Inh: 0%
PIM3; 1 µM
  %Inh: 40% and 0%
PIP5K1A; 1 µM
  %Inh: 61% and 30%
PIP5K1C; 1 µM
  %Inh: 83% and 62%
PIP5K2B; 1 µM
  %Inh: 76% and 35%
PIP5K2C; 1 µM
  %Inh: 17% and 13%
PKAC-alpha; 1 µM
  %Inh: 99.3% and 98.8%
PKAC-beta; 1 µM
  %Inh: 99.2% and 98.3%
PKMYT1; 1 µM
  %Inh: 5% and 0%
PKN1; 1 µM
  %Inh: 44% and 19%
PKN2; 1 µM
  %Inh: 66% and 50%
PLK1; 1 µM
  %Inh: 6% and 2%
PLK2; 1 µM
  %Inh: 10% and 0%
PLK3
  %Inh: 0%
PLK4; 1 µM
  %Inh: 26% and 24%
PRKCD; 1 µM
  %Inh: 97.7% and 95.2%
PRKCE; 1 µM
  %Inh: 96.8% and 68%
PRKCH; 1 µM
  %Inh: 95% and 91%

## c1ccc(-c2cc(-c3c[nH]nc3-c3ccccn3)ccn2)cc1 [GW576604]
PIKFYVE
  %Inh: 0%
PIM1
  %Inh: 0%
PIM2
  %Inh: 0%
PIM3
  %Inh: 0%
PIP5K1A
  %Inh: 19%
PIP5K1C
  %Inh: 58%
PIP5K2B
  %Inh: 0%
PIP5K2C
  %Inh: 30%
PKAC-alpha
  %Inh: 5%
PKAC-beta
  %Inh: 0%
PKMYT1
  %Inh: 3%
PKN1
  %Inh: 9%
PKN2
  %Inh: 0%
PLK1
  %Inh: 0%
PLK2
  %Inh: 0%
PLK3
  %Inh: 0%
PLK4
  %Inh: 0%
PRKCD
  %Inh: 0%
PRKCE
  %Inh: 0%
PRKCH
  %Inh: 0%

## COc1ccc(COc2cc(-n3cnc4ccccc43)sc2C(N)=O)cc1 [GSK1024304]
PIKFYVE
  %Inh: 0%
PIM1
  %Inh: 11%
PIM2
  %Inh: 0%
PIM3
  %Inh: 0%
PIP5K1A
  %Inh: 17%
PIP5K1C
  %Inh: 45%
PIP5K2B
  %Inh: 5%
PIP5K2C
  %Inh: 3%
PKAC-alpha
  %Inh: 0%
PKAC-beta
  %Inh: 0%
PKMYT1
  %Inh: 0%
PKN1
  %Inh: 0%
PKN2
  %Inh: 0%
PLK1
  %Inh: 97.4%
PLK2
  %Inh: 90%
PLK3
  %Inh: 86%
PLK4
  %Inh: 4%
PRKCD
  %Inh: 4%
PRKCE
  %Inh: 0%
PRKCH
  %Inh: 0%
